This is a sample that favours compounds with a hit; in the whole collection about 1.4% have one here.
PV pol inh – inhibitors of poliovirus RNA polymerase binding and polymerization | P03300 | poliovirus polymerase elongation, fluorescence polarization; active compounds read low | % elongation, % (compound at 16.7 µg/mL) | hit rate 0.66% among 150,000; in the data active means % elongation below about 90%
Mtb MbtI inh – inhibitors of Mycobacterium tuberculosis siderophore enzyme MbtI. P9WFX0. purified MbtI enzyme, fluorescence intensity read-out. hit rate 0.89% among 100,000. inhibition, % (test concentration not listed). AID 493033; in the data active means inhibition mostly above about 56%, no sharp cut-off; inactive means mostly below about 77%
AID504770 – growth inhibitors of E. coli YBA685 in a screen for V. cholerae RctB (chromosome II replication) inhibitors. AID 504770. z-score (test concentration not listed). hit rate 0.27% among 130,000. E. coli YBA685 rctB-dependent plasmid, OD600 growth, 3 h; active compounds read low; in the data active means z-score below about -2, passing the limit was not always enough
Mtb MenB inh – blocks the Mycobacterium tuberculosis MenB enzyme; inhibition, % (test concentration not listed); MenB enzyme assay, absorbance read-out; hit rate 0.43% among 100,000; AID 540299; P9WNP5; in the data active means inhibition above about 21%, passing the limit was not always enough
Target sequence (P9WNP5 whole entry, looked up): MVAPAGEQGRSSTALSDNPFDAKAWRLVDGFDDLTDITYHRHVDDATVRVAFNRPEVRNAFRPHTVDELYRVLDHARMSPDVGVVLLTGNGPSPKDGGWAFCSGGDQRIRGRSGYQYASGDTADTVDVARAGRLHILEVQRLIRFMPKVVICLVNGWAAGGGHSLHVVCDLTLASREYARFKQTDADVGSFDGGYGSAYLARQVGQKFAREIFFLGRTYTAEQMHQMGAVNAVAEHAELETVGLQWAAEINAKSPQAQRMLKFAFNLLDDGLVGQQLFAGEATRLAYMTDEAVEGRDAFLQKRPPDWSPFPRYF
* hit, by the source's call.

Results for COC(=O)c1sc(=S)n(-c2cc(OC)ccc2OC)c1N ?
PV pol inh: 98; Mtb MbtI inh: 18; AID504770: -0.55; Mtb MenB inh: -20

Results for Cc1sc2nc(CC#N)[nH]c(=O)c2c1C ?
PV pol inh: 107; Mtb MbtI inh: 3; AID504770: -0.4

Results for Cc1cc(C)n(CCCNC(=O)c2ccc(NS(=O)(=O)c3cc(Cl)sc3Cl)cc2)n1 ?
PV pol inh: 105; Mtb MbtI inh: -11; AID504770: -0.5; Mtb MenB inh: -16

How did O=C(CSc1ccccc1)N1c2ccccc2Sc2ccccc21 do in these assays?
PV pol inh: 83*; Mtb MbtI inh: -5; AID504770: 0.4; Mtb MenB inh: -14

How did Cc1c(C(=O)Nc2cccc(F)c2)sc2nc(-c3cc4ccccc4oc3=O)[nH]c(=O)c12 do in these assays?
PV pol inh: 64*

Results for CCN(CC)C(=O)COc1ccc(-c2nnc(Nc3ccc(C(N)=O)cc3)c3ccccc23)cc1 ?
AID504770: -0.3

How did COc1ccc(-c2n[nH]c(=S)[nH]c2=O)cc1 do in these assays?
PV pol inh: 94; Mtb MbtI inh: 77*; AID504770: 0.3; Mtb MenB inh: -35

How did COc1ccc(C(=O)/C(C)=N/O)cc1 do in these assays?
PV pol inh: 100; Mtb MbtI inh: 10; AID504770: -0.6; Mtb MenB inh: -26

What do the screens show for `NC(=O)CCS(=O)(=O)c1ccccc1`?
PV pol inh: 105; Mtb MbtI inh: -1; AID504770: -1.1; Mtb MenB inh: -19

Results for Cc1nn(-c2ccccc2)c2sc(C(=O)N=Nc3c(O)[nH]c4ccccc34)cc12 ?
PV pol inh: 102; Mtb MbtI inh: -21; AID504770: -0.55; Mtb MenB inh: -17

Results for CCOc1ccc(-n2c(N)c(C(=O)N3CCN(C)CC3)sc2=S)cc1 ?
PV pol inh: 99; Mtb MbtI inh: 0; AID504770: 0.45; Mtb MenB inh: -43

What do the screens show for `CCc1ccc(CN2CCN(CC)CC2)cc1`?
PV pol inh: 102; Mtb MbtI inh: 1; AID504770: 0.85; Mtb MenB inh: 35*

Results for Cc1cc(C)nc(NNC(=S)NCc2ccc3c(c2)OCO3)n1 ?
PV pol inh: 98; Mtb MbtI inh: 75*; AID504770: -0.5; Mtb MenB inh: -16

What do the screens show for `Clc1cccc2sc(N3CCCC3)nc12`?
PV pol inh: 102; Mtb MbtI inh: -1; AID504770: -0.8; Mtb MenB inh: -4

How did COc1ccc(S(=O)(=O)C(F)(F)F)cc1NC(C)=O do in these assays?
PV pol inh: 103; Mtb MbtI inh: 4; AID504770: 1.1

What do the screens show for `COc1cc(Cl)c(NS(=O)(=O)c2ccc(-c3cnc(C4CC4)o3)cc2)c(OC)c1`?
PV pol inh: 87*

What do the screens show for `NC(N)=N/N=C/c1ccco1`?
PV pol inh: 102; Mtb MbtI inh: 26; AID504770: -0.55; Mtb MenB inh: 0

What do the screens show for `O=C(Nc1ccc(I)cc1)c1ccccc1C(=O)c1ccccc1`?
PV pol inh: 97; AID504770: -0.6; Mtb MenB inh: -8

What do the screens show for `O=C(CNC(c1ccccc1)c1ccc(Cl)cc1)N1CCNC1=O` (configuration not stated)?
PV pol inh: 98; Mtb MbtI inh: 7; AID504770: 2.2; Mtb MenB inh: -53

How did C=C1c2cccc(O)c2C(O)=C2C(=O)C3(O)C(O)=C(C(N)=O)C(=O)C(N(C)C)C3C(O)C12 (configuration not stated) do in these assays?
PV pol inh: 102; Mtb MbtI inh: 38; AID504770: -6.9*; Mtb MenB inh: -20

How did O=C(NC1CCN(Cc2ccccc2)CC1)c1ccc(Cn2c(=O)c3ccccc3n(Cc3ccc(Cl)cc3)c2=O)cc1 do in these assays?
PV pol inh: 99

What do the screens show for `CCOc1ccc2c(c1)SC1=NS(=O)(=O)CCN12`?
AID504770: -0.5

Results for CCOC(=O)c1c(-c2ccc(C)cc2)csc1NC(=O)c1cc(=O)c2cc(C)ccc2o1 ?
PV pol inh: 61*

Results for O=C(CSc1nnc(Cn2c(=O)sc3ccccc32)n1-c1ccccc1)Nc1ccccc1F ?
AID504770: 0.25

Results for FC(F)(F)c1ccccc1CN1CCN(CC2CC3C=CC2C3)CC1 (configuration not stated) ?
PV pol inh: 48*; AID504770: -0.55; Mtb MenB inh: -2

How did CCN(C(=O)c1sc2ccccc2c1Cl)C(Cc1ccccc1)c1ccc(OC)cc1 (configuration not stated) do in these assays?
AID504770: 0.9
